Assay [1] is described as follows: yeast TOR pathway RPL19A-GFP modulators, primary screen, cell-based, S. cerevisiae, multiplex flow cytometry (AID 1862; in the data active = percent of DMSO control GFP below about 86%;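 also: lower values mimic rapamycin by blocking the RPL19A rise seen in DMSO cells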). To be noted: S. cerevisiae RPL19A-GFP strain, flow cytometry fluorescence, 3 h; at 10 µM; stronger effect = lower value. For orientation: A flow cytometer gives signals particle by particle.
Assay [2] is described as follows: modulators of MEP2-GFP levels in yeast, primary screen, S. cerevisiae, multiplex flow cytometry (AID 1867;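 active = GFP response, as percent of the DMSO control, above the screen-wide mean plus 3 SD, about 139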;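 also: median GFP channel fluorescence of barcode-gated MEP2-GFP cells measured by flow cytometry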). The note with it: S. cerevisiae MEP2-GFP strain, 3 h, at 10 µM, stronger effect = higher value, 100% means same as DMSO wells.
The nature of assay [3]: modulators of CIT2-GFP expression in yeast, primary screen, S. cerevisiae, GFP fusion, multiplex flow cytometry (AID 1870;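 active = percent response above a set limit, the screen-wide mean plus 3 SD, cut at about 130% in these data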;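 also: barcoded CIT2-GFP strain pooled with four other GFP strains with rapamycin as positive control; median GFP fluorescence per well over plate mean of DMSO wells so 100% = DMSO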). To be noted: 3 h, at 10 µM, stronger effect = higher value.
Assay [4] can be described thus: modulators of LAP4-GFP expression in yeast, primary screen, S. cerevisiae, multiplex flow cytometry (AID 1873). The note with it: 3 h, at 10 µM, stronger effect = higher value.
Assay [5] can be described thus: modulators of AGP1-GFP expression in yeast TOR pathway, primary screen, cell-based, multiplex flow cytometry, S. cerevisiae (AID 1887;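 active = GFP signal above the screen-wide mean plus 3 SD, that is over about 124.5% of the solvent control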;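 also: AGP1-GFP fusion strain of S. cerevisiae within a five-strain barcoded multiplex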). The note with it: 3 h, at 10 µM, stronger effect = higher value.
A short description of assay [6]: inhibitors of CD8+ T cell-vesicle binding, pilot screen, LFA-1/ICAM-1 modulator project, MLPCN validation set, flow cytometry (AID 2523;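 active = response below a set limit, under 55% cells CD8-positive and vesicle-bound, and CD8 cells' 90th-percentile brightness under 279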;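 as to vesicle binding response: mean PE anti-B7-1 fluorescence of CD8+ cells relative to row control; 100% = QL9-loaded vesicles with DMSO vehicle in the same plate row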). The note with it: 2C mouse CD8+ T cells, at 7 µM, stronger effect = lower value; double positive events: measured here: CD8+/vesicle+ event percentage.
For assay [7], the target named is Integrin beta-1 (Homo sapiens) + Integrin alpha-4 (Homo sapiens) (UniProt P13612+P05556). Put plainly: inhibition of HUTS-21 binding to VLA-4, pilot screen, VLA-4 allosteric modulator project, U937 cells, HUTS-21 mAb, flow cytometry, validation set (AID 2674;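 active = inhibition above 50%, about 3 SD of the validation set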;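 also: antibody binding induced by the VLA-4 ligand LDV present at three times its Kd; 0% = LDV ligand with antibody and no compound and 100% = antibody without LDV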). To be noted: HUTS-21 LIBS mAb binding, at 6.7 µM, stronger effect = higher value, binding induced by LDV ligand.
A short description of assay [8]: superoxide lowering in aged yeast cells, pilot screen, validation compound set (AID 2706;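 active = superoxide response below 65% of plate, a cut near 3 SD across the whole screen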;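 also: yeast exposed to compound for one week at 30 degrees C before staining; 100% = mean of all compound wells on the same plate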). The note with it: S. cerevisiae aging, superoxide DHE fluorescence; at 10 µM; stronger effect = lower value.
Assay [9] has as its target Beta-adrenergic receptor kinase 1 (Homo sapiens) (UniProt P25098). The experiment in a line: GRK2 binders displacing RNA aptamer, biochemical, validation, human GRK2, bead flow cytometry (AID 488806;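 active = aptamer binding inhibition above 30%, about 3 SD of noise from non-fluorescent compounds; inactive = inhibition at or below 30%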). To be noted: bead-bound GRK2, FAM-aptamer displacement, at 10 µM, stronger effect = higher value.
Assay [10] has as its target Beta-2 adrenergic receptor (Homo sapiens) (UniProt P07550). Put plainly: beta2AR agonists driving receptor internalization, pilot screen, cell-based, FAP fluorogen, flow cytometry, validation set (AID 504459;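 active = percent response above 42, roughly 3 SD of non-fluorescent test compounds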;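 also: agonist-driven loss of surface beta2AR via internalization measured by FAP dye flow cytometry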). The note with it: Am2.2-beta2AR cells, FAP surface receptor flow cytometry; at 10 µM; stronger effect = higher value.
Assay [11] concerns the target AP-2 complex subunit beta (Homo sapiens) (UniProt P63010). Put plainly: inhibitors of arrestin peptide binding to AP2, pilot screen, biochemical, validation set, GST-AP2 beads, flow cytometry (AID 504541;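 active = inhibition above 54%, about 3 SD of non-fluorescent compounds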;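 also: AP2 carries R879A mutation and is captured from E. coli lysate; bead-bound FITC arrestin peptide fluorescence measuring arrestin peptide binding to AP2; 0% = DMSO wells and 100% = excess unlabeled arrestin peptide control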). The note with it: FITC arrestin peptide, at 10 µM, stronger effect = higher value, AP2 beta2 appendage fragment, R879A mutant.
The nature of assay [12]: yeast V-ATPase proton transport modulators, S. cerevisiae, pHLuorin, HTS validation (AID 504600; in the data active = response above about 15%;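 also: plate controls were DMSO for no effect and reference compound for full effect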). To be noted: S. cerevisiae pHLuorin cytosolic pH, at 10 µM, stronger effect = higher value.
For assay [13], the system named is anti-desmoglein-3 scFv antibody binding to human DSG3. Put plainly: inhibitors of anti-DSG3 scFv binding to DSG3, pilot screen, biochemical, validation compound set, bead-based, flow cytometry (AID 588368;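 active = binding below the plate cutoff, the plate median minus 3 SD, with a reading above zero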;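 also: signal is the median channel fluorescence of bead-bound GFP antibody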). The note with it: Protein G beads, DSG3-Fc, scFv-GFP binding, at 10 µM, stronger effect = lower value.
Assay [14] is described as follows: inhibitors of fungal efflux pumps CDR1, CDR2, MDR1, pilot screen, validation compound set, multiplex, phenotypic (AID 588506;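 active = efflux inhibition above 0.42, the validation set average plus 4 SD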;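 also: Nile Red retained in cells so higher fluorescence means more efflux inhibition; 0 = negative control wells and 1 = enniatin B 25 µM full block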). The note with it: S. cerevisiae pump-expressing triplex, Nile Red efflux flow cytometry; at 10 µM; stronger effect = higher value; the pumps come from Candida albicans.
Assay [15] has as its target ATP-binding cassette sub-family B member 6 (Homo sapiens) (UniProt Q9NP58). Put plainly: ABCB6 transporter inhibitors, pilot screen, K562-ABCB6 cells, flow cytometry, validation set (AID 588550;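 active = inhibition above the screen-wide mean plus 3 SD, about 51%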;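 also: 0% = DMSO wells and 100% = benzethonium chloride 70 µM positive control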). To be noted: K562-ABCB6 porphyrin accumulation, 1 h, at 10 µM, stronger effect = higher value.
A short description of assay [16]: promoters of myeloid differentiation in arrested cells, primary screen, cell-based, GFP/MAC1 double positive, flow cytometry, validation set (AID 588685;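 active = differentiation response of at least 50%, scaled between solvent and reference control, from cells with both markers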;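 also: compound exposure lasts four days before antibody staining and flow analysis; 0% = DMSO wells and 100% = 5 µM fulvestrant positive control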). The note with it: ER-HoxA9 marrow cells, stronger effect = higher value, normalized: vehicle 0, fulvestrant 100.

We go through four compounds from PubChem BioAssay.

Structures are written as SMILES. Results filed as inconclusive are left out. Calls of active or inactive are those of the source.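 The calls were made as follows, unless noted: active = GFP signal, as percent of the solvent control, above the screen mean plus 3 SD, about 149; inconclusive = no reading because the compound's own fluorescence upset strain identification; inactive = the rest.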

Beta-2 adrenergic receptor (Homo sapiens), sequence (P07550 whole entry, looked up): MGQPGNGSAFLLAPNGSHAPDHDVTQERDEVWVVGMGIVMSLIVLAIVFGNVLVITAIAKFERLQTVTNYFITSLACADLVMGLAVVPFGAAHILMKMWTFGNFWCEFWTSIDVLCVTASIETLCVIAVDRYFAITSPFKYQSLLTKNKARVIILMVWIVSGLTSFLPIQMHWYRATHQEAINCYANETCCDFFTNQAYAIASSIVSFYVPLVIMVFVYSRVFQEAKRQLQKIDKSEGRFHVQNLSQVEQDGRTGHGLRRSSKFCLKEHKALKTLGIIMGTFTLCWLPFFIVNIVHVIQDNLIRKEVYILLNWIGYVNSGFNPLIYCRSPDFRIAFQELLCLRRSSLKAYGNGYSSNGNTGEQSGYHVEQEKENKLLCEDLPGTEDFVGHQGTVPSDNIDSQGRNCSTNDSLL
Integrin beta-1 (Homo sapiens) + Integrin alpha-4 (Homo sapiens), sequence (P05556 whole entry, looked up): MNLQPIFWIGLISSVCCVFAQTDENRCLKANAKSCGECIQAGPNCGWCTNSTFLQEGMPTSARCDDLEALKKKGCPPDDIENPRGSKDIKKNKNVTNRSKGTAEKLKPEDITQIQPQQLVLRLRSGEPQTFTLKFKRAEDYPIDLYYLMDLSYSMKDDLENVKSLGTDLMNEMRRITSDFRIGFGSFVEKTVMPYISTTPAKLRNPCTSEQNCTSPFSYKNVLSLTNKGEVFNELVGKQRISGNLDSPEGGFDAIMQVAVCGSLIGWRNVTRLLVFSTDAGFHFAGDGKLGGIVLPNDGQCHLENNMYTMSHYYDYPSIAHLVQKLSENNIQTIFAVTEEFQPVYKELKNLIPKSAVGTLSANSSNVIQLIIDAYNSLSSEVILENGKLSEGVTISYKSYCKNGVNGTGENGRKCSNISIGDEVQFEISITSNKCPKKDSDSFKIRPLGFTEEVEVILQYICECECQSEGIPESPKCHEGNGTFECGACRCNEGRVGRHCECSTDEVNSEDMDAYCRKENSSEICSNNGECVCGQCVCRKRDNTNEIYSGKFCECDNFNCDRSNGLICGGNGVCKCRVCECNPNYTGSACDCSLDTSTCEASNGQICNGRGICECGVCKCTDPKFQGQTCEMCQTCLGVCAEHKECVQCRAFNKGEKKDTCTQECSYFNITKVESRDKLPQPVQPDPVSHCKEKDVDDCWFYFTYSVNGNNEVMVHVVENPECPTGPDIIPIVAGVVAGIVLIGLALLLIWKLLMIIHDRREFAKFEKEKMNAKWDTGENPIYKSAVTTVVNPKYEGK
Integrin beta-1 (Homo sapiens) + Integrin alpha-4 (Homo sapiens), sequence (P13612 whole entry, looked up): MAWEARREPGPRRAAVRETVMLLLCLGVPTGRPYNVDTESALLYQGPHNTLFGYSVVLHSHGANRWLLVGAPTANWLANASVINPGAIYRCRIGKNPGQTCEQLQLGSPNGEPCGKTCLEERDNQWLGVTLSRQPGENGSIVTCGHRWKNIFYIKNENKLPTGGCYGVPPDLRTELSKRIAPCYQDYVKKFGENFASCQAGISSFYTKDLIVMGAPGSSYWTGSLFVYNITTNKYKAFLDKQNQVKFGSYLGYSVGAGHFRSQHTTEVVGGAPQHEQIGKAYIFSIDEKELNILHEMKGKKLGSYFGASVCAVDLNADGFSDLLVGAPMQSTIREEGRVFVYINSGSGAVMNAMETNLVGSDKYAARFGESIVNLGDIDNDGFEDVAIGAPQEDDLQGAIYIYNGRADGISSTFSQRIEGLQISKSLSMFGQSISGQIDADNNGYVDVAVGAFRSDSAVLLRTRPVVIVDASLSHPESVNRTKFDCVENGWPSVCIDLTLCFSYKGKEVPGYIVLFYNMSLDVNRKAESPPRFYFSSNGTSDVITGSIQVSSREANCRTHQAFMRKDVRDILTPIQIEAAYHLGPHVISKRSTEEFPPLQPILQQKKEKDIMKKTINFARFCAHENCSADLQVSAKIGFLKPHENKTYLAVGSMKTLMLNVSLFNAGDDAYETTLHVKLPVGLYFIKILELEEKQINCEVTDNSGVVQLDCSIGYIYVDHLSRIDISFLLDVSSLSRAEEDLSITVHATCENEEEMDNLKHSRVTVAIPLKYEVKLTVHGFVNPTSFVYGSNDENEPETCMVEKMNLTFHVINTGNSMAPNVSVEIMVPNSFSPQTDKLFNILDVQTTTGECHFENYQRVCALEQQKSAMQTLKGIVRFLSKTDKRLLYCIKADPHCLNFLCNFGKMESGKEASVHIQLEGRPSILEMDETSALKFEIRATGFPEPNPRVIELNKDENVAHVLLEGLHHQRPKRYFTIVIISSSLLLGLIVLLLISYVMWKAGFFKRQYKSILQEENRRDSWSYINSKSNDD
ATP-binding cassette sub-family B member 6 (Homo sapiens), sequence (Q9NP58 whole entry, looked up): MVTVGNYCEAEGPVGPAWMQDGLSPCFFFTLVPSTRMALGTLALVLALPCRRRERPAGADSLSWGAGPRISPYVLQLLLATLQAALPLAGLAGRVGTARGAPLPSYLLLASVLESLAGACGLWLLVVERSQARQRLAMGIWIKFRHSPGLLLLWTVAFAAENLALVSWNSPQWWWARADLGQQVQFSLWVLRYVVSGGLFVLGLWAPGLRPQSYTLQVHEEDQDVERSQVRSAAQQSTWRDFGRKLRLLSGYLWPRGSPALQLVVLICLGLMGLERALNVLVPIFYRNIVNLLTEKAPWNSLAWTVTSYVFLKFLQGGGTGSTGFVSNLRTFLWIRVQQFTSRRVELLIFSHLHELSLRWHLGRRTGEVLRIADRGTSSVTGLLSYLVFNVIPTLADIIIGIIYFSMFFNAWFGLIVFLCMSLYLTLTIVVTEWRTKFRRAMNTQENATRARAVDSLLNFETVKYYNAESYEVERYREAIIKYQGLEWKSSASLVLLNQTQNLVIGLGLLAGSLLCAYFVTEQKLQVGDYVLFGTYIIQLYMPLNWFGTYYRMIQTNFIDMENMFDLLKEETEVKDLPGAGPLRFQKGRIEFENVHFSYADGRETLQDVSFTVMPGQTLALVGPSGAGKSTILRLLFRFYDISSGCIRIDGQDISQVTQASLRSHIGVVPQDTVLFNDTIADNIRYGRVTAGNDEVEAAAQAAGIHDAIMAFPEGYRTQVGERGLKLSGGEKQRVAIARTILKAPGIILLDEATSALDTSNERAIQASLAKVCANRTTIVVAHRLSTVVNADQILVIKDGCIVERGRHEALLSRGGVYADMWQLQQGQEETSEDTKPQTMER
AP-2 complex subunit beta (Homo sapiens), sequence (P63010 whole entry, looked up, the tested form may be a part, one chain of several): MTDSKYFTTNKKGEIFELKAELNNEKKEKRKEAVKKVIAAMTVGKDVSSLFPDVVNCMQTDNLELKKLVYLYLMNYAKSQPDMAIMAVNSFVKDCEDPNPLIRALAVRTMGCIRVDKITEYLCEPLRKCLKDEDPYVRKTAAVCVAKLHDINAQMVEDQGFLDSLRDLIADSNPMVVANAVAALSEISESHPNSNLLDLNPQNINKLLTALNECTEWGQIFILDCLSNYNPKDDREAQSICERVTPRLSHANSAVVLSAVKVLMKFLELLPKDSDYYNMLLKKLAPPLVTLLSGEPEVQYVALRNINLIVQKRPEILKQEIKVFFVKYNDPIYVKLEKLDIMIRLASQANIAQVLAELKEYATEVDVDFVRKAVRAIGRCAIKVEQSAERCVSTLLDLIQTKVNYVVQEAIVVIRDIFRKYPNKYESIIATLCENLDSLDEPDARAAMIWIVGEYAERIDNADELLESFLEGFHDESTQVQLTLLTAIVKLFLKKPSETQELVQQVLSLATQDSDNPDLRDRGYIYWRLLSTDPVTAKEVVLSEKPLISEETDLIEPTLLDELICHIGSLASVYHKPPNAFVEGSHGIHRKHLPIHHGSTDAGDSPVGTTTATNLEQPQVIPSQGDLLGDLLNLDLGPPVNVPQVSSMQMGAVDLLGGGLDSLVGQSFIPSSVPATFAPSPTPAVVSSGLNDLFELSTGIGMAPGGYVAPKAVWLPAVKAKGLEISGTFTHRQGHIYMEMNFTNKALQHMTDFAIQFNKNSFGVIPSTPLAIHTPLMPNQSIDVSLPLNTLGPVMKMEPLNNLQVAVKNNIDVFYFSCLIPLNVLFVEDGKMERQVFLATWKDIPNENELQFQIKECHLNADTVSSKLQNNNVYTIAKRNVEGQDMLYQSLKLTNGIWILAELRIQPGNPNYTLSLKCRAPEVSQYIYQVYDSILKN
Beta-adrenergic receptor kinase 1 (Homo sapiens), sequence (P25098 whole entry, looked up): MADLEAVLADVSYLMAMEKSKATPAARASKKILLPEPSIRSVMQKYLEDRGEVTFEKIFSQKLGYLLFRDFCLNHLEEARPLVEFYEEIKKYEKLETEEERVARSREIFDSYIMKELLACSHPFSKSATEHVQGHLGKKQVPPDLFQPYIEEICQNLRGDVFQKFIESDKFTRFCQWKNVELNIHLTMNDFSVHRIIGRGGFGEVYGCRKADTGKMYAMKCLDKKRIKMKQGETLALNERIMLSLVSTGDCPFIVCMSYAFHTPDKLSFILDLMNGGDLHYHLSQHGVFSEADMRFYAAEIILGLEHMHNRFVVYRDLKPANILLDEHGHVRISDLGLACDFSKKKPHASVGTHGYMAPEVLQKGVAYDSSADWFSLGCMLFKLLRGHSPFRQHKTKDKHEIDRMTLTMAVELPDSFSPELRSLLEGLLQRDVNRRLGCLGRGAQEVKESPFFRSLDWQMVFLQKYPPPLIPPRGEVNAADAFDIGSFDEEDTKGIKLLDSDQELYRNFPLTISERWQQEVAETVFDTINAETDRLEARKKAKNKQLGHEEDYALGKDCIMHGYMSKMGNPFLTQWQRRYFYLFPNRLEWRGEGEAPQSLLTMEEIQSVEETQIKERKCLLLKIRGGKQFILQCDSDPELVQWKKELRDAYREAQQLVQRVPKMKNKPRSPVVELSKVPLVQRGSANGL

As a reminder, the inhibition is the change of the read-out against control, counted positive when it falls. Regarding `CCOc1ccc2nc(S(N)(=O)=O)sc2c1`, the percent of DMSO control GFP in [1] is 101% (inactive). Further, the GFP response vs DMSO in assay [2] was 104% (inactive); in assay [4] it was 100% (inactive). In assay [3], the percent response of DMSO control is 99.7% (inactive). For the same compound, the GFP response, % of DMSO in assay [5] was 103% (inactive). Moreover, the double positive events in assay [6] was 55.1%. In addition, the vesicle binding response in [6] was 103% (inactive). Also, the inhibition is 0.25% (inactive) in [7], -2.81% (inactive) in assay [11] and 7% (inactive) in assay [15]. Moreover, the superoxide response (% of plate) in assay [8] is 102% (inactive). In addition, the aptamer binding inhibition in assay [9] is 5% (inactive). Moreover, the response in assay [10] was 3.56% (inactive); in assay [12], -4.65% (inactive). Moreover, the binding (% of control) in [13] was 101% (inactive). In addition, in assay [14], the efflux inhibition (fraction of control) was -0.29 (inactive). In assay [16], the differentiation response is -13.3% (inactive).
In the case of `Cc1cc(=O)c2c(O)c(O)ccc2o1`, the percent of DMSO control GFP in [1] was 102% (inactive). The GFP response vs DMSO was 107% (inactive) in [2] and 90.7% (inactive) in assay [4]. For the same compound, the percent response of DMSO control in [3] was 98.9% (inactive). The GFP response, % of DMSO in assay [5] was 101% (inactive). The compound further returned a double positive events in assay [6] of 60.3%. Also, the vesicle binding response in [6] was 30% (inactive). Also, the inhibition in assay [7] is -7.72% (inactive); in assay [11] it was -12.7% (inactive); in assay [15], 7% (inactive). Further, in assay [8], the superoxide response (% of plate) was 105% (inactive). Also, the aptamer binding inhibition in [9] is -4% (inactive). Besides, the response in assay [10] is 5.76% (inactive); in assay [12] it was -0.09% (inactive). The binding (% of control) in assay [13] was 98.5% (inactive). Further, in [14], the efflux inhibition (fraction of control) is -0.07 (inactive). Besides, in [16], the differentiation response is 9.04% (inactive).
For the compound `CCOC(=O)c1c(O)c2c([nH]c1=O)CCCC2`, in assay [1], the percent of DMSO control GFP was 100% (inactive). Also, the GFP response vs DMSO in assay [2] was 91.9% (inactive); in assay [4], 102% (inactive). In assay [3], the percent response of DMSO control is 101% (inactive). In addition, the GFP response, % of DMSO in [5] is 96% (inactive). Further, the double positive events in assay [6] stood at 69.7%. Further, the vesicle binding response in assay [6] was 109% (inactive). The figures for the inhibition in [7], in assay [11] and in assay [15] were -34.6% (inactive), 17.2% (inactive) and 9% (inactive), respectively. In addition, the superoxide response (% of plate) in assay [8] was 101% (inactive). Also, in [9], the aptamer binding inhibition is 3% (inactive). Further, the response in assay [10] was -11% (inactive); in assay [12], -2.71% (inactive). Also, in [13], the binding (% of control) was 99.3% (inactive). Also, the efflux inhibition (fraction of control) in assay [14] was 0.01 (inactive). The differentiation response in [16] was 5.6% (inactive).
As to `CN(C)c1ccc(C(CN)c2c[nH]c3ccccc23)cc1` (stereo not drawn), in assay [1], the percent of DMSO control GFP was 106% (inactive). Besides, the GFP response vs DMSO in assay [2] was 109% (inactive); in [4], 108% (inactive). For the same compound, the percent response of DMSO control in [3] is 104% (inactive). The GFP response, % of DMSO in [5] was 107% (inactive). The compound also had a double positive events in assay [6] of 61.4%. In assay [6], the vesicle binding response is 112% (inactive). Moreover, the values for the inhibition in [7], in assay [11] and in [15] were 9.63% (inactive), 33.6% (inactive) and -9% (inactive), respectively. For the same compound, the superoxide response (% of plate) in assay [8] is 99.4% (inactive). In addition, in [9], the aptamer binding inhibition was -10% (inactive). In addition, the response in assay [10] is 4.69% (inactive); in assay [12] it was -9.67% (inactive). Further, in assay [13], the binding (% of control) is 102% (inactive). Also, the efflux inhibition (fraction of control) in assay [14] is 0.09 (inactive). The differentiation response in [16] was -16.3% (inactive).
